Fewer than 10 of roughly 96,000 compounds were called active. The list is a sample of the results. Values without a mark were called inactive.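 How the source made its calls: active means activation factor of at least 2 at 5 µM in the primary screen; inactive means the rest.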

Cytochrome P450 2C19 (Homo sapiens), sequence (P33261 whole entry, looked up): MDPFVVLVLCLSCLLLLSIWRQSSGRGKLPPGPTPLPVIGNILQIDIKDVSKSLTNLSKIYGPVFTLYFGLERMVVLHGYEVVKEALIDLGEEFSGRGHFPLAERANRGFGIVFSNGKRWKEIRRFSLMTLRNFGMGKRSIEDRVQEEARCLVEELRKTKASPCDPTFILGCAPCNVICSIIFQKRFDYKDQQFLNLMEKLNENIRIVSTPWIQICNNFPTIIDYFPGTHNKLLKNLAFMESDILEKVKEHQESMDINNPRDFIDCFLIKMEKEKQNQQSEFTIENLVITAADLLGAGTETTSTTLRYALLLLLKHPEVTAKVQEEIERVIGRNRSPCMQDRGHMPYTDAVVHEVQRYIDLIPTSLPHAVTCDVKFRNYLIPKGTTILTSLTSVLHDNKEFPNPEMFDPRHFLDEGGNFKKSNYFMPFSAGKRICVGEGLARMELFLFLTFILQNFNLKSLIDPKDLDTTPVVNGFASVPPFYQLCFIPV

This experiment addresses Cytochrome P450 2C19 (Homo sapiens) (UniProt P33261). Briefly: enhancers of cytochrome P450 2C19 turnover – biochemical, luminescence, primary screen (AID 1025).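 Further: 0 = wells with 2.5 mM tranylcypromine and 1 = vehicle-only wells.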 The note with it: recombinant CYP2C19, luciferin-H EGE luminescence; at 5 µM; active compounds read high; 0 = fully inhibited enzyme, 1 = untreated enzyme.
For the compound `CCc1ccc(CNC(=O)C2CCCN(c3nc4ccccc4o3)C2)cc1` (stereo not drawn), the activation factor was 0.3.

As for `CCn1cc(C(=O)N/N=C(/C)c2ccc(F)cc2)c(=O)c2cc(F)c(N3CCCC3)cc21`, the activation factor is 0.6.

With `O=C(Nc1cccc(-c2nc3ncccc3o2)c1)c1ccco1`, the activation factor was 0.9.

Turning to `COc1ccccc1NC(=O)[C@H](COCc1ccccc1)NC(=O)OC(C)(C)C`, the activation factor is 0.5.

Consider `CN=C1SC(CC(=O)Nc2ccc(C(=O)O)cc2)C(=O)N1C` (stereo not drawn), for which the activation factor is 1.

As to `O=C(c1ccco1)N1CCN(C(=O)C2CCCN(S(=O)(=O)c3cccc4nsnc34)C2)CC1` (stereo not drawn), the activation factor is 1.

`COc1ccc(NC(=O)Cn2c(-c3ccc(OC)cc3)cn(-c3ccc(C)cc3)c2=O)cc1`: the activation factor is 1.

In the case of `O=C(N/N=C/c1ccc(O)cc1)/C(=C/c1ccc([N+](=O)[O-])cc1)NC(=O)c1ccccc1`, the activation factor was 0.9.

Consider `CSc1ccc(C#N)cc1NC(=O)c1cccc(Cl)c1`, for which the activation factor is 0.8.

Take `Cc1ccc(S(=O)(=O)N(CC(=O)NCCSC2CCCCC2)c2ccccc2F)cc1`: the activation factor is 1.

As for `CC(c1ccco1)N(C(=O)COc1ccccc1[N+](=O)[O-])c1ccccn1` (stereo not drawn), the activation factor is 0.6.

On to `C=CCn1c(SCC(=O)NCc2ccccc2)nnc1-c1cc(Br)ccc1O`, for which the activation factor is 0.1.

Turning to `O=C(Nc1nccs1)c1cc(S(=O)(=O)N2CCOCC2)c(Cl)cc1Cl`, the activation factor is 0.9.

As for `CC(C)CCOc1ccc(C(=O)C[N+]2(C)CCOCC2)cc1`, the activation factor was 0.9.

With `O=C(N/N=C/C=C/c1ccccc1)C1CC1(c1ccccc1)c1ccccc1` (stereo not drawn), the activation factor is 1.2.

For the compound `COCCNC(=O)COc1ccccc1C`, the activation factor was 1.

For the compound `COc1ccccc1NC(=O)COc1ccc(C(=O)OCC(=O)N(C(C)C)C(C)C)cc1OC`, the activation factor was 0.4.

Take `CCCN1Cc2cccc(C(=O)Nc3ccc(S(=O)(=O)N4CCCCCC4)cc3)c2C1=O`: the activation factor is 0.8.

For the compound `Cc1cccc(C)c1-n1c(C)cc(/C=C2\C(=O)NN(c3ccccc3)C2=O)c1C`, the activation factor is 0.6.

Take `Cc1ccc(SCCC(=O)OCC(=O)Nc2ncc(Cl)cc2Cl)cc1`: the activation factor is 0.8.

As to `COc1ccc(NCc2nnc(SCc3ccccc3)n2-c2ccc(OC)cc2)cc1`, the activation factor was 0.1.

Turning to `COc1ccc(-c2cc3nc(C)c(CCC(=O)NC(C)CCc4ccco4)c(C)n3n2)c(OC)c1` (stereo not drawn), the activation factor is 0.7.

In the case of `O=C(COc1cc(Cl)c(Cl)cc1Cl)NC(=O)NC1CCCC1`, the activation factor is 1.1.

`CCCCCN1CC(O)=C(c2nc(-c3ccc(Cl)cc3)cs2)C1=N`: the activation factor was 0.9.

As for `Cc1ccc(-n2c(SCC(=O)NCc3ccc4c(c3)OCO4)nnc2-c2cccnc2)c(C)c1`, the activation factor is 0.7.

As to `CCCCNC(=O)CSc1nc2ccc(NC(=O)CSc3nnc(COc4ccccc4C)n3C)cc2s1`, the activation factor was 0.8.

As for `CSc1nc2ccccc2cc1/C=C(\C#N)c1ccc(Cl)cc1Cl`, the activation factor was 0.9.

Consider `Cc1nnc(SCC(=O)Nc2ncc3c(n2)CC(C)(C)CC3=O)s1`, for which the activation factor was 1.

With `O=C(Nc1ccc2c(c1)OCCO2)C(c1ccc(F)cc1)N1CCCCC1` (stereo not drawn), the activation factor is 0.4.

For the compound `COc1cc(C2C(C(=O)OCCC#N)=C(C)NC3=C2S(=O)(=O)c2ccccc23)cc(OC)c1OC` (stereo not drawn), the activation factor is 0.8.

With `CCCCN1C(=O)CC(N2CCOCC2)C1=O` (stereo not drawn), the activation factor was 1.

In the case of `O=c1c2ccccc2nc2n1C1(CCCCC1)Cc1ccccc1-2`, the activation factor was 0.3.

On to `Cc1ccc(OCc2nnc(NC(=O)OCC(C)C)s2)cc1`, for which the activation factor is 0.9.

`Cc1csc(=NC(=O)c2ccccc2)n1CCO`: the activation factor is 0.5.

Regarding `CSC1=N/C(=C\c2ccc3c(c2)OCO3)C(=O)S1`, the activation factor was 1.

For `CC(C)(C)c1cc2cccnc2n1Cc1cccc(F)c1`, the activation factor was 0.9.

As to `CCNC(=S)Nc1cccc(Cl)c1C`, the activation factor is 0.5.

For `CN1CCN(c2ccc([N+](=O)[O-])c(Sc3nc4ccccc4[nH]3)c2)CC1`, the activation factor is 0.7.

With `CC/C(C)=N/Nc1nc2sc3c(c2c(=O)[nH]1)CC(C)(C)OC3`, the activation factor was 0.6.

In the case of `CCC(=O)Nc1ccc(C(=O)Nc2cccc(OC)c2)cc1`, the activation factor is 1.

Take `C=CCn1c(SCC(=O)c2c(N)n(C)c(=O)n(C)c2=O)nc2sc(CC)cc2c1=O`: the activation factor was 1.

Turning to `COc1ccc(-c2nc3ccccc3n2CCC(C)C)cc1OC`, the activation factor is 0.4.

For the compound `CC(C)Oc1ccc(C(=O)NC(C)(C)CO)cc1`, the activation factor was 1.

For `COc1ccc(C(=O)Nc2ncc3c(n2)-c2ccccc2CC3)cc1`, the activation factor is 0.9.

Turning to `O=C(Nc1cccc2ccccc12)c1onc2c1CCCC2`, the activation factor is 0.9.

As to `FC(F)(F)c1ccc2nnc(-c3c(Cl)cccc3Cl)n2c1`, the activation factor is 0.7.

As to `Cc1cc(C(=O)OCC(=O)Nc2ccc(F)c(F)c2)c(C)o1`, the activation factor is 0.1.

On to `Cc1nnc(SCC(=O)NC(=O)NC2CCCC2)n1N`, for which the activation factor was 1.

`Cc1ccc(-c2csc(N(Cc3ccco3)C(=O)c3cccs3)n2)cc1`: the activation factor is 0.3.

For the compound `O=C(c1ccccc1Oc1ccccc1)N1CCN(c2ccc(F)cc2)CC1`, the activation factor was 0.1.

For the compound `O=C1N=C(N2CCCC2)S/C1=C\c1cccc(Br)c1`, the activation factor is 0.4.

On to `Cc1noc(C)c1COC(=O)c1cc2ccccc2cc1O`, for which the activation factor was 0.1.

Regarding `Cc1nnc(OCC(=O)NCCC2=CCCCC2)c2ccccc12`, the activation factor is 0.4.

As for `CCOCCCNC(=O)C(NC(=O)CNC(=O)c1ccccc1)c1ccc(C)cc1` (stereo not drawn), the activation factor is 1.1.

In the case of `Nn1c(SCC(=O)NC2CCCC2)nnc1-c1ccccc1F`, the activation factor is 0.8.

Consider `CCN(CC)Cc1csc2ccc(Br)cc12`, for which the activation factor is 0.9.

Regarding `CN(C)c1ccc(CNC2C3CC4CC(C3)CC2C4)cc1` (stereo not drawn), the activation factor is 0.2.

`FC(F)(F)c1cccc(-c2cc3ccccc3nc2N2CCCC2)c1`: the activation factor was 0.8.

Consider `COc1ccc2[nH]c(=O)c(CNc3ccc(C)c(C)c3)cc2c1`, for which the activation factor was 0.8.

Turning to `Cn1nc(C(F)(F)F)c(C(=O)Nc2cccc(C(F)(F)F)c2)c1SCc1ccc(Cl)cc1`, the activation factor was 0.1.

On to `Cc1ccc(/C=N\n2c(-c3ccccc3)n[nH]c2=S)s1`, for which the activation factor is 1.

Take `CCCCCCOc1ccc(OC(=O)c2cccnc2)cc1`: the activation factor is 0.8.

`O=S(=O)(c1cnccc1N1CCN(/N=C/c2ccc(Br)cc2)CC1)N1CCCCC1`: the activation factor was 1.1.

The values above are taken from PubChem BioAssay AID1025 (Sanford-Burnham Center for Chemical Genomics, 2008).
